Several values for one entry are separate records, joined by “and”; a condition that tells them apart may be missing. Equal values may be shown once. The whole screen tested about 260,000 compounds, of which about 1,500 (0.58%) were called active. About 5% were inconclusive and are not listed.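 How the source made its calls: active means inhibition above a set limit at one or more doses, reproduced on every date tested; inconclusive means results disagree between test dates, or hit never tested in dose response; inactive means the rest.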 These entries were drawn from the full list. Results with a measured potency or affinity are listed apart.
Target: Virion infectivity factor (Human immunodeficiency virus type 1 group M subtype B (isolate BH10)) + Virion infectivity factor (Human immunodeficiency virus type 1 group M subtype B (isolate BRU/LAI)) + Virion infectivity factor (Human immunodeficiency virus type 1 group M subtype B (isolate PCV12)) + Virion infectivity factor (Human immunodeficiency virus type 1 group M subtype B (isolate HXB2)) + DNA dC->dU-editing enzyme APOBEC-3G (Homo sapiens) (UniProt P69720+P69721+P69722+P69723+Q9HC16)
Test: inhibitors of Vif binding to APOBEC3G peptide, primary screen, biochemical, TR-FRET, GST-Vif 1-94, biotin-A3G peptide, dose response retest (AID 1117319);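 further: Vif residues 1-94 fused to GST binding biotinylated APOBEC3G peptide 110-148; 0% = full assay without inhibitor and 100% = GST in place of GST-Vif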
Conditions: active compounds read high

Row | Structure (SMILES) | inhibition
1 | COc1cccc(OC)c1C(=O)OCC(=O)NCC(C)C | 14.3% (inactive)
2 | CC1(C)N([O-])C2=C(CCCC2)[N+]1=O | 4.01% (inactive)
3 | CCC1(C)N([O-])C(C)=C(c2ccccc2)[N+]1=O (stereo not drawn) | 4.55% (inactive)
4 | CCc1ccc(N(C(=O)c2csnn2)C(C(=O)NC(C)(C)C)c2ccccn2)cc1 (stereo not drawn) | 0.91% (inactive)
5 | O=C(c1n[nH]c(=O)c2ccccc12)N1CCN(Cc2ccc3c(c2)OCO3)CC1 | 4.07% (inactive)
6 | CCN(CC(=O)Nc1c(F)cccc1F)C(=O)c1ccc(N2CCCC2=O)cc1 | -13.8% (inactive)
7 | CCOC(=O)c1csc(NC(=O)c2cc3ccccc3o2)n1 | 0.78% (inactive)
8 | Cc1csc(NC(=O)c2cc3ccccc3o2)n1 | 0.57% (inactive)
9 | Cc1ccc(OCC(=O)NCc2ccc3c(c2)OCO3)c([N+](=O)[O-])n1 | 8.23% (inactive)
10 | CC(C)C(=O)Nc1nnc(Cc2ccccc2)s1 | -2.22% (inactive)
11 | CNC(=O)CC12CC3CC(CC(C3)C1)C2 | 6.4% (inactive)
12 | CCN1CCC(=NNC(=O)c2ccco2)CC1 | 5.57% (inactive)
13 | CCOP(=O)(OCC)c1nc(-c2cccc([N+](=O)[O-])c2)oc1N1CCCCC1 | 5.71% (inactive)
14 | Cc1cc(C(=O)CSc2nnnn2C)c(C)n1CCc1ccc(F)cc1 | 15.4% (inactive)
15 | COc1ccc(CCn2c(C)cc(C(=O)CSc3nnnn3C)c2C)cc1 | 26.9% (inactive)
16 | CNC(=O)c1sccc1SCc1c(Cl)cccc1Cl | -1.14% (inactive)
17 | CC1=C(C(=O)OCC(Cl)(Cl)Cl)N2C(=O)C(NC(=O)Cc3ccccc3)C2SC1 (stereo not drawn) | 67.2% (inactive)
18 | Cc1nnc(SCC2=C(C(=O)O)N3C(=O)C(NC(=O)Cc4ccccc4)C3SC2)s1 (stereo not drawn) | 7.27% (inactive)
19 | COc1ccccc1N1CC(C(=O)OCc2nc(N)nc(Nc3ccccc3)n2)CC1=O (stereo not drawn) | 15.4% (inactive)
20 | CC1(C(=O)N2CCOCC2)CCCCC1 | -0.21% (inactive)

Row | Structure (SMILES) | inhibition
21 | Cc1cc(C)cc(OCC(=O)Nc2cc(C)on2)c1 | 0.63% (inactive)
22 | CCn1c(CNC(=O)c2cccc(C)c2)nnc1SCC(=O)NC1=NCCS1 | -12% (inactive)
23 | CCCNS(=O)(=O)c1ccc(OCC(=O)N2CCC(C(=O)OCC)CC2)cc1 | -4.14% (inactive)
24 | CCOC(=O)N1CCN(C(=O)COc2ccc(S(=O)(=O)NC(C)C)cc2)CC1 | -4.61% (inactive)
25 | O=C(Nc1ccc2c(c1)OCCO2)c1ccc(Cl)cc1 | -3.98% (inactive)
26 | CC(=O)c1cc2c(cc1NC(=O)c1cccc(S(=O)(=O)N3CCN(C)CC3)c1)OCO2 | -12.7% (inactive)
27 | C/C(=N\NC(=O)c1ccc(=O)[nH]n1)c1cccnc1 | 3.66% (inactive)
28 | CC(C)(C)C(=O)OCc1nc(-c2ccc(Cl)cc2)cs1 | -5.87% (inactive)
29 | COc1ccc(-c2csc(COC(=O)C(C)(C)C)n2)cc1 | -3.51% (inactive)
30 | N#C/C(=C\c1ccc(-c2cccc([N+](=O)[O-])c2)o1)C(=O)Nc1nc(-c2cccs2)cs1 | 3.46% (inactive)
31 | Cc1cccc(NC(=O)CN(C)S(=O)(=O)c2cccc3cccnc23)c1 | 2.4% (inactive)
32 | Cc1cc(C#N)c(C)c(SCc2[nH]nc3c2C(c2ccccc2)C(C#N)=C(N)O3)n1 (stereo not drawn) | 7.14% (inactive)
33 | COC(=O)c1ccccc1NC(=O)CN1CCC(C)CC1 | 26.5% (inactive)
34 | Cc1c(NC2=C(Cl)C(=O)N(c3ccccc3)C2=O)c(=O)n(-c2ccccc2)n1C | 6.24% (inactive)
35 | COCCN(C(=O)COC(=O)CSc1cc(C)ccc1C)c1c(N)n(Cc2ccccc2)c(=O)[nH]c1=O | -5.52% (inactive)
36 | CC(=O)Nc1ccc2c(c1)OCCO2 | -3.04% (inactive)
37 | CC(=O)Nc1ccc2c(c1)OCCOCCOc1cc(NC(C)=O)ccc1OCCOCCOCCO2 | 30.1% (inactive)
38 | O=C(O)c1cccc(-n2cccc2C=C2C(=O)c3ccccc3C2=O)c1 | 29.9% (inactive)
39 | COc1ccc(-n2cccc2/C=C/[N+](=O)[O-])cc1 | 20.8% (inactive)
40 | CC(C)[C@H](NC(=O)OCc1ccccc1)C(=O)OCC(=O)N1CCN(c2ccc(F)cc2)CC1 | -1.08% (inactive)

Row | Structure (SMILES) | inhibition
41 | CCNc1nc(ON=C(C)C)nc(N(C)C)n1 | -7.57% (inactive)
42 | CCC(C)NC(=O)c1ccc(CSCc2ccccc2Cl)o1 (stereo not drawn) | 2.45% (inactive)
43 | COc1ccc(OC)c(Nc2nc(-c3cccs3)cs2)c1 | 3.68% (inactive)
44 | COc1ccc(OC)c(Nc2nc(-c3sc(N)nc3C)cs2)c1 | 7.55% (inactive)
45 | Cc1ccc(C2/C(=C(\O)c3ccc4c(c3)OCCO4)C(=O)C(=O)N2CC2CCCO2)cc1 (stereo not drawn) | -0.97% (inactive)
46 | COc1ccc(/C(C)=N/NC(=O)CNC(=O)c2cccnc2)c(OC)c1 | 3.46% (inactive)
47 | COc1ccc(OC)c(NC(=O)NC2CCCCCCC2)c1 | -6.56% (inactive)
48 | COc1ccccc1C(=O)N1CCCC(c2nc(-c3cc(OC)c(OC)c(OC)c3)no2)C1 (stereo not drawn) | -8.18% (inactive)
49 | CCOC(=O)C1=C(c2ccccc2)N=c2s/c(=C\c3ccc(O)cc3)c(=O)n2C1c1cccs1 (stereo not drawn) | -10.4% (inactive)
50 | CCOC(=O)C1=C(C)N=c2s/c(=C/c3ccccc3)c(=O)n2C1c1ccc(OC)c(OC)c1 (stereo not drawn) | 1.78% (inactive)
51 | CC1=C(C(=O)Nc2ccccc2C)C(c2ccc(C)o2)n2c(s/c(=C/c3ccccc3)c2=O)=N1 (stereo not drawn) | 29.2% (inactive)
52 | CCOC(=O)C1=C(c2ccccc2)N=c2s/c(=C\c3cccc(O)c3)c(=O)n2C1c1cccs1 (stereo not drawn) | -2.23% (inactive) and -5.42% (inactive)
53 | COc1ccc(C2C(C(C)=O)=C(C)N=c3s/c(=C\c4ccco4)c(=O)n32)c(OC)c1 (stereo not drawn) | 31.2% (inactive)
54 | CC1=C(C(=O)Nc2ccccc2)C(c2ccc(C)o2)n2c(s/c(=C/c3ccccc3)c2=O)=N1 (stereo not drawn) | 12.7% (inactive)
55 | COc1cccc(CNC(=O)CSCc2cnn(-c3ccccc3)c2-n2cccc2)c1 | 2.53% (inactive) and 7.19% (inactive)
56 | CC(=O)c1cnc2n(c1=O)CCS2 | -2.48% (inactive)
57 | COc1ccc(C(CC(=O)c2ccc(C)cc2)C(C#N)C#N)cc1OC (stereo not drawn) | -6.99% (inactive)
58 | O=C(O)CCCNC(=O)OCc1ccccc1 | -2.72% (inactive)

Reference: PubChem BioAssay AID1117319 (Southern Research Institute, 2015)
